From the supplement of paper PMC12636033
± gives the standard deviation of the averaged measurements. In all, about 33,000 sequences were measured (“E-score (rank enrichment, -0.5 to 0.5)”: median about -0.0068, highest 2% from about 0.24 on). This excerpt belongs to a sample that is enriched for the highest values.

Tested on: muMax20 (Max(13-93) K31hArg/K57hArg, M65Nle)
Experiment: PBM 8-mer E-score (E-score (rank enrichment, -0.5 to 0.5)); higher = stronger preferential binding
Method: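 Protein binding microarray (universal PBM chip covering all 10-mers in fixed probe flanks) with chemically synthesized human Max(13-93) bHLH-LZ analogs (not full-length Max) bearing noncanonical residues (hArg, Tha, Aib, Nle at 65) and aromatic Cys staples. Read-out per 8-mer (and its reverse complement): E-score (rank-based enrichment, -0.5 to 0.5) and Z-score of median probe intensity.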

Sequence	PBM 8-mer E-score
CCTCATCA	-0.0311 ± 0.07
AAACGCGA	0.0862 ± 0.15
ATACCTCC	-0.0216 ± 0.038
CTTATTTC	0.24 ± 0.14
AAAGATAA	0.2372 ± 0.001
AGTAACAA	0.117 ± 0.048
AATAATGG	0.0129 ± 0.086
AACATTGA	0.0179 ± 0.032
GACAAATC	0.0884 ± 0.12
AATGAATC	-0.0408 ± 0.034
CCCATGCA	0.133 ± 0.01
ATAGAATA	0.245 ± 0.029
CAGGCAGA	-0.144 ± 0.036
CGACGTGC	-0.0517 ± 0.017
ACAAAGAT	0.137 ± 0.027
CTTTCAAC	0.0143 ± 0.071
AACGTGAC	0.155 ± 0.0051
AATTGGCC	-0.0791 ± 0.05
AGCATGTG	0.276 ± 0.029
CGAATATC	-0.0375 ± 0.072
CATAGTCA	0.05 ± 0.035
ATTATACG	0.0459 ± 0.063
AACAATTC	0.127 ± 0.014
ATGTAAAG	0.244 ± 0.038
CAGAACTC	-0.171 ± 0.057

Sequence	PBM 8-mer E-score
CACATACA	0.112 ± 0.072
ACGACTCA	-0.0769 ± 0.055
CCTGTGAC	-0.0438 ± 0.0042
AAGCACGA	0.0985 ± 0.076
AGCCAATC	-0.047 ± 0.088
CATGAATA	0.192 ± 0.13
AAATGTGG	0.139 ± 0.016
CATGGACG	0.0146 ± 0.1
AAGATAAT	0.239 ± 0.051
ATTGTATG	0.139 ± 0.039
ACTACATC	0.224 ± 0.007
GAAACAAA	0.236 ± 0.039
GAGTGGCA	-0.0109 ± 0.066
ACTCTGAG	-0.217 ± 0.068
GACATGTA	0.24 ± 0.067
AAAGTCCG	-0.148 ± 0.0098
CTGCATTA	0.0657 ± 0.06
AACGCTAG	-0.145 ± 0.08
CATTGATC	0.196 ± 0.028
CGATGCGA	-0.117 ± 0.088
CGTCGGAG	-0.1482 ± 0.0013
TAGTGTGA	0.15 ± 0.12
GTACAAGA	0.119 ± 0.012
CTCGCCTC	-0.157 ± 0.053
AGCACGCA	0.00177 ± 0.16

Sequence	PBM 8-mer E-score
CGTCTACA	-0.0683 ± 0.077
ACGGGAGT	0.0635 ± 0.097
ATTGCAAA	0.0872 ± 0.083
CCATAATA	0.213 ± 0.05
TAAATGTA	0.285 ± 0.01
ATGATAGC	0.2152 ± 0.0016
ACAGCAGG	-0.0464 ± 0.034
AACGCGGC	-0.118 ± 0.16
AACAGACG	-0.142 ± 0.096
CTCCGGAG	-0.227 ± 0.079
AAGTCCCA	0.0496 ± 0.017
GCAGATCA	-0.15 ± 0.0073
GTCAGGAA	-0.0169 ± 0.068
GTGACACA	0.0546 ± 0.001
CTACATTC	0.0325 ± 0.15
TCATAGCA	0.108 ± 0.0018
AAAACAAT	0.265 ± 0.029
ATTAAACA	0.132 ± 0.15
TACCCCAA	0.157 ± 0.005
AAGTAACA	0.152 ± 0.018
TACGTGGA	0.0197 ± 0.044
ATTGAAAC	0.154 ± 0.059
TCTAATAA	0.236 ± 0.032
CCGAGGAA	0.0622 ± 0.053
GTGACAAA	0.0325 ± 0.033

Sequence	PBM 8-mer E-score
GACCCAAC	-0.034 ± 0.061
CTTTATTC	0.0219 ± 0.12
AGATGCAG	-0.0831 ± 0.013
AAAACATT	0.127 ± 0.061
CTCTGCGA	-0.167 ± 0.1
CACGTGAC	0.459 ± 0.038
CACGCGAG	0.0936 ± 0.048
GGTCCAAC	-0.234 ± 0.16
AAAACATG	0.279 ± 0.027
ATAACTAA	0.245 ± 0.0085
ACTATAGA	0.117 ± 0.049
AATAATAT	0.244 ± 0.011
AGCTAGAA	-0.0154 ± 0.041
ACGTGCCG	0.207 ± 0.098
AAATCGCG	-0.0409 ± 0.032
GCATATGA	0.186 ± 0.04
GGAAGTAA	0.207 ± 0.022
AATCTTGC	-0.066 ± 0.042
ACTAATAA	0.222 ± 0.015
CCTACACG	0.00955 ± 0.02
ATAGAATG	0.138 ± 0.018
CCTTTCAC	0.116 ± 0.056
ACGTTATC	0.0863 ± 0.046
CACCGGAG	-0.173 ± 0.083
CACGCGTG	0.314 ± 0.11

Sequence	PBM 8-mer E-score
CATAGGTC	-0.0151 ± 0.052
GATAATCC	-0.0364 ± 0.011
ACATATGC	0.105 ± 0.011
GTGGACGA	-0.0727 ± 0.036
TATACATA	0.237 ± 0.023
CGCGGGGA	-0.0158 ± 0.054
ACGCACGT	0.288 ± 0.066
ATCTGGTA	-0.00159 ± 0.021
ATCACACA	0.251 ± 0.021
ATACAAAT	0.273 ± 0.038
CATGTGTC	0.117 ± 0.14
AGTATTAA	0.268 ± 0.03
AAGATACA	0.316 ± 0.024
TGGCGGAA	-0.0751 ± 0.029
ACATCTAG	-0.0494 ± 0.021
CGAGTTTC	0.112 ± 0.043
GTGATTAA	0.256 ± 0.066
AGACGTGA	0.104 ± 0.027
ATACCTAC	0.129 ± 0.12
CGGTCCTA	-0.17 ± 0.11
CAATCATC	-0.0452 ± 0.15
ATATACTA	0.3084 ± 0.0014
ATCTTGAA	0.0915 ± 0.096
ATTCTAGC	-0.0188 ± 0.08
CTCAAACA	0.079 ± 0.12

Sequence	PBM 8-mer E-score
CAAGCGCA	0.284 ± 0.019
TATGCCCA	-0.151 ± 0.043
GGTATTTA	0.173 ± 0.045
TGAGCGCA	-0.0144 ± 0.0021
CCGGCCGC	-0.23 ± 0.0085
GATAAAAA	0.204 ± 0.016
AACACGCG	0.202 ± 0.042
TGTGGTAA	0.244 ± 0.067
AAAATTTG	0.12 ± 0.17
CCAATGAG	-0.095 ± 0.001
AGGAACTA	-0.0068 ± 0.0036
AAATACAC	0.273 ± 0.038
AGCTCTTG	0.00816 ± 0.055
CTGTAATA	0.175 ± 0.023
GTGGGCAA	0.0632 ± 0.065
CATACTTC	0.181 ± 0.048
CAAAAGGC	0.0129 ± 0.021
GAATATAA	0.264 ± 0.023
CACAACAA	0.205 ± 0.098
GCCTTGTA	0.029 ± 0.077
CGCACCAG	-0.0279 ± 0.043
GTTCACAA	-0.0567 ± 0.038
CCGTGCAA	-0.0343 ± 0.018
ATAGCAAC	0.0478 ± 0.052
GCTTTTTA	0.292 ± 0.084

Sequence	PBM 8-mer E-score
TATATACA	0.178 ± 0.03
AGCATGTC	0.0591 ± 0.078
ACCATGTA	0.0719 ± 0.046
ATTGCAGA	-0.0371 ± 0.034
CGTGCACG	0.283 ± 0.13
ACAAAGAC	0.226 ± 0.034
AGCCTCAT	0.0933 ± 0.064
ATGCAACC	0.225 ± 0.014
ATAATATA	0.263 ± 0.042
TCGATGAA	-0.0576 ± 0.025
CGGTATGA	-0.017 ± 0.021
ACGGTGCT	-0.0206 ± 0.018
ATCTCCAT	0.0165 ± 0.085
AATGCTAA	0.12 ± 0.033
AGCGATTC	-0.0904 ± 0.024
CGCATTAA	-0.00237 ± 0.005
CGATGCAG	-0.0636 ± 0.022
GTAACACA	0.26 ± 0.11
AAATATTA	0.27 ± 0.028
TGAAGACA	-0.094 ± 0.12
GAAATGTA	0.0974 ± 0.0077
GCTCTTTA	0.0129 ± 0.059
AGCTTTGC	-0.066 ± 0.034
AGCACATG	0.266 ± 0.049
ATAAAAGG	0.192 ± 0.058

Sequence	PBM 8-mer E-score
TCCCCTCA	0.14 ± 0.1
CACACGTA	0.125 ± 0.018
TAATATGA	0.221 ± 0.017
GAGATTGC	-0.148 ± 0.0026
GTAAGGCA	0.203 ± 0.12
ATCAAGCA	0.012 ± 0.021
TATAATAA	0.315 ± 0.015
CAAAGCTC	-0.178 ± 0.079
ATCCACCA	0.068 ± 0.024
ATTAATTC	0.219 ± 0.0076
AGATACAG	0.218 ± 0.024
AACCTAAC	0.00712 ± 0.17
AATAATGC	0.1872 ± 0.0018
AGAGAACC	-0.143 ± 0.11
ATAAGAGG	0.0841 ± 0.026
CCCCGAAA	-0.0496 ± 0.15
AAACAAAC	0.154 ± 0.025
GCTAATCA	-0.0154 ± 0.012
GGTAAACA	0.163 ± 0.037
AGGTGGTG	0.0398 ± 0.076
ACGTGAAC	0.0624 ± 0.078
AGATGTGA	0.11 ± 0.04
CTATATAA	0.165 ± 0.12
AATATATA	0.235 ± 0.04
ATACAGTG	0.2396 ± 0.0022

Sequence	PBM 8-mer E-score
ATAATTAA	0.175 ± 0.05
ACATGTAG	0.255 ± 0.05
CTATATAG	0.134 ± 0.082
GCGCTTCA	-0.115 ± 0.063
CTATACTA	0.081 ± 0.083
GTATAGTA	0.227 ± 0.0046
GGGGCGAA	0.0451 ± 0.035
CGATGTGA	-0.012 ± 0.0036
CACGTGCG	0.462 ± 0.035
AAGGGAAG	0.201 ± 0.074
GATACATA	0.204 ± 0.044
ATTAATTA	0.258 ± 0.064
ATAAACAA	0.27 ± 0.049
ACATACAT	0.243 ± 0.029
AATGGTAA	0.27 ± 0.071
CTCTAGTA	0.118 ± 0.0018
AAGGCCGT	0.278 ± 0.095
GCGTGGTA	0.148 ± 0.095
CTTAACAC	0.149 ± 0.092
